These results are taken from PubChem BioAssay (NCI).

This is part of a sample that, as a whole, favours compounds with a hit. Of some 83,000 tested, about 20% had one in any assay.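 Assay: single dose, 48 h. Readout: percent growth (0 = no net growth; negative = cell death). Active: <10.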 A number with no mark means an inactive call. Calls of active or inactive are those of the source.

Holding throughout (assay): NCI-60 one-dose screen, 48 h (100 = growth as untreated, 0 = no growth, -100 = all killed)
Holding throughout (details): 10 µM unless noted

Experiment [1] deals with NCI-H23 lung.
For experiment [2], the system named is NCI-H226 lung.
The test system of experiment [3] is NCI-H322M lung.
The subject of experiment [4] is HOP-62 NSCLC.
Experiment [5] deals with NCI-H460 lung.
Experiment [6] relates to HOP-92 NSCLC.
Experiment [7] deals with NCI-H522 lung.
Experiment [8] relates to A549/ATCC NSCLC.
Experiment [9] concerns 786-0 renal.
Experiment [10] relates to COLO 205 colon.

Consider `CCCCCS(=O)(=O)Nc1ccc(C(=O)O)cc1`, for which the growth in experiment [1] was 102%; in experiment [2], 98.9%; in [3] it was 97.3%; in experiment [4], 98.2%; in experiment [5], 104%; in experiment [6], 105%. Moreover, the growth in experiment [7] was 75.4%; in experiment [8] it was 87.4%; in experiment [9] it was 102%; in experiment [10], 104%.
`Cn1c2c(c3ccc(Cl)c(Cl)c31)C(C#N)C1(CCNCC1)NC2=O` (stereo not given): the growth in experiment [1] is 72.6%; in experiment [2], 44.1%; in [3], 55.3%; in experiment [4], 23.8%; in experiment [5], 18.3%; in [6], 21.9%. Besides, the growth in experiment [7] is 47.3%; in [8], 31.2%; in experiment [9], 54.5%; in [10], -76.6% (active).
As to `N[C@@H](CCCCNCC(=O)O)C(=O)O`, the growth in experiment [1] is 95.1%; in [2] it was 98.4%; in [3], 110%; in experiment [4], 101%; in experiment [5], 103%; in [6], 64.5%. For the same compound, the growth in [7] is 96.3%; in experiment [8] it was 101%; in [9], 97.2%; in experiment [10] it was 111%.
As to `COc1cc2c(cc1-c1c(C)noc1C)ncc1nc(C3CCCCC3)n(C3CCC(OC(F)F)CC3)c12` (stereo not given), the growth in experiment [1] is 40.8%; in experiment [2], 62.2%; in experiment [3] it was 54.7%; in experiment [4] it was 38.3%; in experiment [5], 37.3%; in experiment [6] it was 1.82% (active). The growth in experiment [7] is -12.2% (active); in experiment [8], 25.3%; in experiment [9] it was 41.4%; in experiment [10], 1.16% (active).
For the compound `Cc1nc2ccccc2c(/C=C/c2ccc(Cl)cc2)c1C(=O)/C=C/c1ccc(F)cc1`, the growth in experiment [1] is 17.3%; in experiment [2], -8.4% (active); in [3] it was 51.8%; in [4] it was 3.74% (active); in experiment [5] it was -66.9% (active); in experiment [6] it was 66.3%. The growth is 1.17% (active) in [7], 74.6% in experiment [8], -24.7% (active) in [9] and 13.9% in experiment [10].
As to `COc1cc(/C=N/n2c(CN3CCOCC3)nc3ccccc3c2=O)cc(OC)c1OC`, the growth in experiment [1] is 98.9%; in experiment [2], 115%; in experiment [3], 90%; in experiment [4], 96.4%; in experiment [5], 109%; in experiment [6], 106%. Moreover, the growth in experiment [7] is 97.9%; in [8] it was 92.3%; in experiment [9] it was 100%; in experiment [10], 106%.
For `CNC(=O)c1cc(Oc2cccc3nc(Nc4ccc(F)c(Cl)c4)ccc23)ccn1`, the growth in experiment [1] was 70%; in [2], 46.9%; in experiment [3], 76.6%; in experiment [4], 50.5%; in [5] it was 62.5%; in experiment [6], 77.9%. Moreover, the growth in experiment [7] was 40%; in [8] it was 42.1%; in experiment [9], 42.6%; in experiment [10], 43.7%.
For the compound `Cc1ccc(NCCN(C)C)c2c(=O)c3ccccc3sc12`, the growth was 40.5% in experiment [1]; 32.3% in [2]; 53.5% in experiment [3]; 36.2% in experiment [4]; -14.5% (active) in experiment [5]; 30.4% in experiment [6]. For the same compound, the growth in experiment [7] was 16.8%; in experiment [8] it was 7.25% (active); in [9], 24.2%; in [10], -53.5% (active).
For `Clc1cc(Cl)cc(Nc2ccc3cc(OCCCN4CCOCC4)ccc3n2)c1`, the growth in experiment [1] is 37.6%; in [2], 68.5%; in experiment [3], 59.4%; in [4], 22%; in experiment [5], 17.5%; in experiment [6], 27.5%. For the same compound, the growth in [7] is -21.1% (active); in experiment [8], 35.6%; in experiment [9], -36.6% (active); in experiment [10], -51.3% (active).
With `COC(=O)[C@]12CC[C@@H](C)[C@H](C)[C@@H]1C1=CC[C@@H]3[C@@]4(C)C(C=O)=C[C@@](C)(CO)[C@@H]4[C@H](O)C[C@@]3(C)[C@]1(C)CC2`, the growth in experiment [1] was -17.1% (active); in experiment [2], 3.36% (active); in [3] it was 32.9%; in [4], 11.9%; in [5], -35% (active); in [6], -22.8% (active). For the same compound, the growth in [7] was -37.5% (active); in experiment [8] it was -1.72% (active); in experiment [9], -30.4% (active); in experiment [10], -28% (active).
Take `C[n+]1cccc(CC(=O)NO)c1`: the growth in [1] was 102%; in experiment [2], 89.3%; in [3] it was 97.2%; in [4], 92.7%; in [5] it was 101%; in experiment [6], 82.5%. Further, the growth in experiment [7] was 84.6%; in experiment [8], 68.1%; in experiment [9] it was 106%; in experiment [10], 97.7%.
As for `Cc1cc(=O)[nH]c(N=Nc2c(O)[nH]c3ccccc23)n1`, the growth was 100% in experiment [1]; 97.9% in [2]; 123% in [3]; 119% in experiment [4]; 105% in [5]; 101% in experiment [6]. Besides, the growth in experiment [7] was 103%; in experiment [8], 103%; in [9], 102%; in experiment [10], 89.5%.
Turning to `CCN1CCN(c2nc(C)cc(NCc3cc(Nc4ccnc5cc(Cl)ccc45)ccc3F)n2)CC1`, the growth in experiment [1] was 46.5%; in experiment [2], 69.1%; in [3], 50.5%; in experiment [4] it was 12%; in experiment [5] it was -12.6% (active); in [6], 36%. The growth in [7] is -14.8% (active); in experiment [8], 28%; in experiment [9] it was -51.2% (active); in experiment [10], -56.4% (active).
As for `N#Cc1c(N)nn(C(=O)c2ccc(NC(=O)c3ccccn3)cc2)c1-c1ccc(Cl)cc1`, the growth was 20% in experiment [1]; 20.1% in [2]; 22.2% in experiment [3]; -18.4% (active) in [4]; 15.9% in [5]; 7.04% (active) in [6]. Also, the growth was 36.3% in [7], 35.4% in [8], 9.76% (active) in experiment [9] and 1.15% (active) in experiment [10].
